CHT PAM: human CHT allosteric activation. B-score at 10 µM. 310,000 compounds, 0.49% hits. AID 488977. Q9GZV3. CHT-expressing cells, membrane potential dye, choline EC20; active compounds read high; LV-AA mutant CHT in HEK293 cells;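 active = initial fluorescence not abnormally high and integrated response B-score, plate-corrected, over 3 SD above library mean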
TMEM16A inh: blocks the mouse calcium-activated chloride channel TMEM16A. 310,000 compounds, 1.2% hits. HEK293 TMEM16A/YFP iodide influx fluorescence, ionomycin. normalized B-score (activity score, 25-100; higher = stronger inhibition) at 10 µM. Q8BHY3;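 active = ratio plate-corrected score three or more library SD toward inhibition, starting fluorescence score within five deviations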;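 also: score derived from kinetic fluorescence span divided by baseline fluorescence per well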
Target sequence (Q8BHY3 whole entry, looked up): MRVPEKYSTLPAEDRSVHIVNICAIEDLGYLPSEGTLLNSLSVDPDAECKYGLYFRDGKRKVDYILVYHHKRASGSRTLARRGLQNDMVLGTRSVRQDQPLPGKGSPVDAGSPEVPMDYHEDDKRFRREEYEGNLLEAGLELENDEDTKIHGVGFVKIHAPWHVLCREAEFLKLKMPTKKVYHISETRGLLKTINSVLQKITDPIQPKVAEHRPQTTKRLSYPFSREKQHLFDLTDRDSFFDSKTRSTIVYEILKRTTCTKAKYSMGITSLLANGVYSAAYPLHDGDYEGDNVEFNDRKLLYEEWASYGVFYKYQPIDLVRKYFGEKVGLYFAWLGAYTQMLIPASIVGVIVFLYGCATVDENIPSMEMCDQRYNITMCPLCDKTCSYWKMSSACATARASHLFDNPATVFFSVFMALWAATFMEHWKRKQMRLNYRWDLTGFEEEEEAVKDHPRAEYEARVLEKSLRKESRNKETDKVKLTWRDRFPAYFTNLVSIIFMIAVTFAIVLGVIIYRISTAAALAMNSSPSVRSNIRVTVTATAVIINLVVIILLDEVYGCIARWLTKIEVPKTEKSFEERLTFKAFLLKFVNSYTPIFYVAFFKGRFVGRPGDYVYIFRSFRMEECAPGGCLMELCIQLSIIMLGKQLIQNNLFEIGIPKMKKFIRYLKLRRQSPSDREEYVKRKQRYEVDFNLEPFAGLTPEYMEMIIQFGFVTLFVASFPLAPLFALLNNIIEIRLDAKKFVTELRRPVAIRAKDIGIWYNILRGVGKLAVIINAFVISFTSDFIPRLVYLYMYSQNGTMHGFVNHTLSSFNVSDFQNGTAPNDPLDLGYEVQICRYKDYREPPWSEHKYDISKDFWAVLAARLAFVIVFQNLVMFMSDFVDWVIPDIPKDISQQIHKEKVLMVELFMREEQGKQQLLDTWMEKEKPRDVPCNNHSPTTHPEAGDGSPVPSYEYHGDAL
TMEM16A act: activates or potentiates the mouse TMEM16A chloride channel; Q8BHY3; 340,000 compounds, 0.3% hits; B-score at 10 µM; HEK293 TMEM16A/YFP-H148Q/I152L, iodide quench fluorescence; active compounds read low;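 active = fluorescence-ratio B-score plate-corrected deviation score at least 3 library SD below zero, with starting fluorescence score within 5 deviations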;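 also: channel opened by trigger with iodide after compound preincubation; score built on the fluorescence ratio of max minus min over baseline; more negative score means more quench and so TMEM16A activation or potentiation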
CHT block: inhibitors of human choline transporter CHT; B-score at 10 µM; 310,000 compounds, 0.86% hits; Q9GZV3; CHT-expressing cells, membrane potential dye, choline response; active compounds read low; AID 488975;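 active = B-score over 3 SD under the library average, and starting fluorescence ratio not unusually high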;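 also: choline stimulus applied at its EC90 after an EC20 pre-addition; B-score computed on integrated fluorescence ratio after choline addition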
CHT activ conf: human CHT activation, confirmatory screen; shares compounds with CHT PAM; CHT-expressing cells, membrane potential dye fluorescence (FDSS); % of choline EC20–EC90 response window; HEK293 expressing CHT LV-AA mutant; choline added at its EC20; activation, % at 10 µM; 2,500 compounds, 91% hits;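 active = primary screen active, with duplicate mean activation above negative control mean plus 3 SD, cut at about 11% in these data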
HEK293 MP dye: counter-screen for CHT activators: effect in parental HEK293 cells | shares compounds with CHT PAM | membrane potential dye fluorescence (FDSS); measured after EC20 choline addition | ratio readout change at 10 µM, hits read low | 2,500 compounds, 62% hits | AID 623908;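 active = duplicate-averaged ratio beyond 3 SD from buffer wells, up or down, though filed actives are nearly all decreases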
* hit, by the source's call. Hits are enriched below; roughly 2.4% of the tested compounds scored in any of these assays.

Results for CCCCCOc1ccc(Br)cc1/C(C)=N/NC1=NCCN1 ?
CHT PAM: 8.65*; TMEM16A inh: inactive; TMEM16A act: inactive; CHT block: inactive; CHT activ conf: 55.0*; HEK293 MP dye: inactive

Results for Cc1ccnc2nc(C(=O)Nc3ccc(S(=O)(=O)N4CCCC4)cc3)nn12 ?
CHT PAM: 9.95*; TMEM16A inh: inactive; TMEM16A act: inactive; CHT block: inactive; CHT activ conf: 26.8*; HEK293 MP dye: -20.8*

How did CC(=O)NC(CC(=O)OCC(=O)N1CCN(S(=O)(=O)c2ccc(Cl)cc2)CC1)c1ccccc1 (stereo unspecified) do in these assays?
CHT PAM: inactive; TMEM16A inh: inactive; TMEM16A act: inactive; CHT block: inactive

How did CS(=O)(=O)CCC(C(=O)OCc1ccc(Cl)cc1)N1C(=O)c2ccccc2C1=O (stereo unspecified) do in these assays?
CHT PAM: inactive; TMEM16A inh: inactive; TMEM16A act: inactive; CHT block: inactive

Results for Cc1cc(C)n(-c2nc3ccccc3nc2N2CCCCCC2)n1 ?
CHT PAM: inactive; TMEM16A inh: inactive; TMEM16A act: inactive; CHT block: inactive; CHT activ conf: 17.2*; HEK293 MP dye: inactive

What do the screens show for `O=C(Nc1cccc(S(=O)(=O)NC2=NCCC2)c1)c1cc(F)c(F)c(F)c1F`?
TMEM16A act: inactive

What do the screens show for `CCn1c(COc2ccc3c(c2)CCCC3)nnc1SCC(=O)Nc1ccc(C(=O)OC)cc1`?
CHT PAM: inactive; TMEM16A inh: inactive; TMEM16A act: inactive; CHT block: inactive

How did Cc1cc(C)n2nc(C(=O)Nc3ccc4c(c3)OCO4)nc2n1 do in these assays?
CHT PAM: 7.56*; TMEM16A inh: inactive; TMEM16A act: inactive; CHT block: inactive; CHT activ conf: 29.9*; HEK293 MP dye: -34.8*

Results for O=C(NNC(=S)Nc1cccc(C(F)(F)F)c1)c1cccc(Cl)c1 ?
CHT PAM: inactive; TMEM16A inh: inactive; TMEM16A act: inactive; CHT block: inactive

How did COc1ccc([N+](=O)[O-])cc1C(=O)NC1CCN(Cc2ccccc2)CC1 do in these assays?
CHT PAM: 6.87*; TMEM16A inh: inactive; TMEM16A act: inactive; CHT block: inactive; CHT activ conf: 45.6*; HEK293 MP dye: -42.6*

Results for Cc1c2c(n3c(nc4ccccc43)c1C#N)N(CCN1CCOCC1)CC2 ?
CHT PAM: 7.86*; TMEM16A inh: inactive; TMEM16A act: inactive; CHT block: inactive; CHT activ conf: 53.7*; HEK293 MP dye: -46.1*

How did CCC(=O)NCC(c1ccco1)N1CCN(c2ccc(OC)cc2)CC1 (stereo unspecified) do in these assays?
CHT PAM: inactive; TMEM16A inh: inactive; TMEM16A act: inactive; CHT block: inactive

What do the screens show for `CCN(CC)CCCNc1cc(C)nc2cc(-c3cccs3)nn12`?
CHT PAM: 9.09*; TMEM16A inh: inactive; TMEM16A act: inactive; CHT block: inactive; CHT activ conf: 62.0*; HEK293 MP dye: -84.2*

How did CC(Sc1ccccc1)C(=O)N1CCN(S(=O)(=O)c2ccccc2C(F)(F)F)CC1 (stereo unspecified) do in these assays?
CHT PAM: inactive; TMEM16A inh: inactive; TMEM16A act: inactive; CHT block: inactive

Results for CCCCCCCC[n+]1cccc2c3ccccc3ccc21 ?
CHT PAM: 6.77*; TMEM16A inh: 100*; TMEM16A act: inactive; CHT block: inactive; CHT activ conf: 19.3*; HEK293 MP dye: -25.9*

Results for CCN1CCN(c2cc(C)c3cc(NC(=O)c4ccncc4)ccc3n2)CC1 ?
CHT PAM: inactive; TMEM16A inh: inactive; TMEM16A act: inactive; CHT block: inactive; CHT activ conf: 43.4*; HEK293 MP dye: -26.4*

How did Cc1oc(-c2ccc(Cl)cc2)nc1CN1CCC(C(=O)NCCCN2CCCC2=O)CC1 do in these assays?
CHT PAM: inactive; TMEM16A inh: inactive; TMEM16A act: inactive; CHT block: inactive

Results for Cc1ccc2c(c1)c1c3n2CCN(CC(O)CNC(C)C)C3CCC1 (stereo unspecified) ?
CHT PAM: inactive; TMEM16A inh: inactive; TMEM16A act: inactive; CHT block: inactive; CHT activ conf: 17.4*; HEK293 MP dye: -31*

How did COc1cc(OC)c(-c2nc(-c3ccncc3)no2)cc1OC do in these assays?
CHT PAM: inactive; TMEM16A inh: inactive; TMEM16A act: inactive; CHT block: inactive; CHT activ conf: 44.7*; HEK293 MP dye: -43.4*

What do the screens show for `OCCNc1nc(N2CCN(Cc3ccccc3)CC2)nc2ccccc12`?
CHT PAM: inactive; TMEM16A inh: inactive; TMEM16A act: inactive; CHT block: inactive; CHT activ conf: 59.5*; HEK293 MP dye: -71.9*

How did CCN(C(=O)c1cc(S(=O)(=O)N2CCc3ccccc32)cn1C)c1ccccc1 do in these assays?
CHT PAM: inactive; TMEM16A inh: inactive; TMEM16A act: inactive; CHT block: inactive

What do the screens show for `Cc1cccc(CNS(=O)(=O)c2csc(C(N)=O)c2)c1`?
CHT PAM: inactive; TMEM16A inh: inactive; TMEM16A act: inactive; CHT block: inactive

What do the screens show for `Cc1nc(SCC(=O)NC(=O)NCc2ccco2)nc(C)c1C`?
CHT PAM: inactive; TMEM16A inh: inactive; TMEM16A act: inactive; CHT block: inactive

What do the screens show for `O=C1OC[C@H]2CCCN2C(=O)[C@@H](CC(=O)N(CCO)Cc2ccccc2)C/C=C\CC[C@H]1Cc1ccc(F)cc1`?
TMEM16A act: inactive

Results for COc1ccc(CN2CCC(N(CCc3ccccc3)Cc3ccccc3)CC2)c(OC)c1 ?
CHT PAM: inactive; TMEM16A inh: inactive; TMEM16A act: inactive; CHT block: inactive; CHT activ conf: 22.2*; HEK293 MP dye: inactive

What do the screens show for `N#Cc1c(CSCC(=O)O)cc(=O)n2c1[nH]c1ccccc12`?
CHT PAM: inactive; TMEM16A inh: inactive; TMEM16A act: inactive; CHT block: inactive

What do the screens show for `COc1cccc(C(=O)Nc2ccc3nc(N4CCOCC4)cc(C)c3c2)c1`?
CHT PAM: 6.85*; TMEM16A inh: inactive; TMEM16A act: inactive; CHT block: inactive; CHT activ conf: 42.3*; HEK293 MP dye: -43.3*

How did O=C(CCN1CCN(c2ccccc2)CC1)N/N=C/c1ccccc1OC(F)F do in these assays?
CHT PAM: inactive; TMEM16A inh: inactive; TMEM16A act: inactive; CHT block: inactive

Results for O=C1CC2(CCN(C(=O)c3cccc(Br)c3)CC2)Oc2ccccc21 ?
CHT PAM: 8.89*; TMEM16A inh: inactive; TMEM16A act: inactive; CHT block: inactive; CHT activ conf: 5.1; HEK293 MP dye: inactive

What do the screens show for `Cc1ccc(C)c(Oc2nnnn2-c2ccccc2)c1`?
CHT PAM: inactive; TMEM16A inh: inactive; TMEM16A act: inactive; CHT block: inactive

Screening data deposited in PubChem BioAssay by Johns Hopkins Ion Channel Center.
